The text below walks through data of PubChem BioAssay (Tox21).

Experiment [1] in a line: qHTS assay to identify small molecule antagonists of the estrogen receptor alpha (ER-alpha) signaling pathway using the BG1 cell line in the presence of 0.1 nM 17-beta-estradiol - cell viability counter screen (AID 1259241). Further: nearly all actives have a fitted effect of over 40% in size. Put shortly:
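CellTiter-Fluor read (30 min, 37C) on ER-alpha/ERE-luc VM7Luc4E2 cells; 22 hr compound treatment; agonist 0.1 nM E2 final; same-well multiplex.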

Experiment [2] in a line: qHTS assay to identify small molecule antagonists of the androgen receptor (AR) signaling pathway using the MDA cell line in the presence of 0.5 nM R1881 - cell viability counter screen (AID 1259242). Further: nearly all actives have a fitted effect of over 45% in size. Put shortly: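 qHTS format. MDA-kb2 (MMTV-luc, AR/GR responsive) + cpd + 0.5 nM R1881 final, 16 hr 37C/0% CO2 → CellTiter-Fluor 30 min → fluorescence intensity.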
Experiment [3] concerns the target Estrogen receptor (Homo sapiens) (UniProt P03372). The experiment in a line: qHTS assay to identify small molecule antagonists of the estrogen receptor alpha (ER-alpha) signaling pathway using the BG1 cell line in the presence of 0.1 nM 17-beta-estradiol (AID 1259244). Further: nearly all actives have a fitted effect of over 50% in size. Summed up: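 Reporter is a stably transfected luciferase under four estrogen responsive elements in VM7Luc4E2 cells expressing native full-length ER-alpha; inhibition of 0.1 nM (final) 17beta-estradiol-driven signal over 22 h is read by luminescence.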
In general terms: In qHTS, concentration-response curves come from the screen itself.

Experiment [4] in a line: qHTS assay to identify small molecule HDAC inhibitors (AID 1259364).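 Further: wild-type HCT-116 cells with endogenous class I/II HDAC activity; top concentration of the series differs between compounds; nearly all actives have a fitted effect of over 45% in size.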 Summed up: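 Quantitative high-throughput format: overnight-seeded HCT-116 cells got compounds for 2 hr at 37C; HDAC-Glo I/II reagent added, 30 min RT, luminescence measured.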
Experiment [5] is described as follows: qHTS assay to identify small molecule HDAC inhibitors - cell viability counter screen (AID 1259365). Further: series mostly up to about 92 µM; nearly all actives have a fitted effect of over 50% in size. Put shortly:
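To flag cytotoxic hits, 1,500 wild-type HCT-116 cells per well, plated the day before, receive test compounds for 2hr at 37 C before CellTiter-Glo reagent and a luminescence read.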

The nature of experiment [6]: qHTS assay to identify small molecule agonists of the sonic hedgehog signaling (Shh) pathway - cell viability counter screen (AID 1259366). Further: nearly all actives have a fitted effect of over 50% in size. Summed up:
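Fluorescence from CellTiter-Fluor reports live cells in this counter screen. NIH/3T3-derived Gli1-Luc reporter cells receive test compounds for 24hr at 37C; reagent goes in at 23hr.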

The nature of experiment [7]: qHTS assay to identify small molecule antagonists of the sonic hedgehog signaling (Shh) pathway - cell viability counter screen (AID 1259367). Further: nearly all actives have a fitted effect of over 55% in size. Summed up:
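CellTiter-Fluor signal in conditioned medium-stimulated 3T3 Gli1-Luc cells, 23 hr compound exposure, 37C.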

Experiment [8] can be described thus: qHTS assay to identify small molecule agonists of the sonic hedgehog signaling (Shh) pathway (AID 1259368; calls by dose curve;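 further: NIH/3T3-derived 3T3Gli1-Luc cells carrying a stable Gli1-driven firefly luciferase reporter; series mostly up to about 92 µM; nearly all actives have a fitted effect of over 15% in size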). Summed up:
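Quantitative high-throughput format using a Gli1-driven firefly luciferase reporter line derived from NIH/3T3 cells. After a 24 hr compound treatment at 37 C and 5% CO2, luminescence reported Gli1 response element activity.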

A short description of experiment [9]: qHTS assay to identify small molecule antagonists of the sonic hedgehog signaling (Shh) pathway (AID 1259369; calls by dose curve; further: nearly all actives have a fitted effect of over 45% in size). Summed up: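 Stable Gli1-Luc reporter NIH/3T3 clone; quantitative HTS in stimulated mode with conditioned medium. Luminescence measured after 24hr compound treatment at 37 C.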
The nature of experiment [10]: qHTS assay to identify small molecule agonists of the androgen receptor (AR) signaling pathway in the presence of an antagonist - cell viability counter screen (AID 1259379).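 Further: MDA-kb2 human breast cancer cells carrying an MMTV luciferase reporter; series mostly up to about 92 µM; nearly all actives have a fitted effect of over 25% in size.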 Put shortly:
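Nilutamide-containing (3.0uM final) MDA-kb2 cultures, 3,000 cells/well, were treated with compounds across 15 concentrations. After 16 hr at 37C with no CO2, cell viability was determined by CellTiter-Fluor fluorescence in the luciferase assay wells.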

Experiment [11] is described as follows: qHTS assay to identify small molecule agonists of the estrogen receptor beta (ER-beta) signaling pathway - cell viability counter screen (AID 1259380). Further: nearly all actives have a fitted effect of over 30% in size. Put shortly:
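Steps: plate ER-beta-UAS-bla HEK293T cells, rest 6 hr; add compounds in DMSO; incubate 16 hr at 37C, 5% CO2; add FRET substrate 2 hr; add CellTiter-Glo, wait 30 min at room temperature; read luminescence.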

Experiment [12] has as its target Estrogen receptor (Homo sapiens) (UniProt P03372). The experiment in a line: qHTS assay to identify small molecule agonists of the estrogen receptor alpha (ER-alpha) signaling pathway in the presence of an antagonist (AID 1259383; calls by dose curve; further: top concentration of the series differs between compounds; nearly all actives have a fitted effect of over 15% in size). Put shortly: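 Readout was ERE-driven luciferase luminescence in VM7Luc4E2 cells, which express full-length ER-alpha endogenously. Compounds were tested at 15 concentrations for 22hr alongside 10.0nM ICI-182,780 (final concentration).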

Experiment [13] in a line: qHTS assay to identify small molecule agonists or antagonists of the thyroid stimulating hormone receptor (TSHR) signaling pathway - wild type cell line counter screen (AID 1259384; calls by dose curve; further: potency means the concentration at half of the fitted maximal effect). Put shortly: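 Counter screen in untransfected Hek293: compounds (15-point titration, triplicate) plus phosphodiesterase inhibitor Ro20-1724 added after 18 h plating; 30 min RT. Intracellular cAMP via competitive d2/cryptate immunoassay, 1 h incubation.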

Experiment [14] has as its target Thyrotropin receptor (Homo sapiens) (UniProt P16473). The experiment can be described thus: qHTS assay to identify small molecule antagonists of the thyroid stimulating hormone receptor (TSHR) signaling pathway (AID 1259385; calls by dose curve; further: nearly all actives have a fitted effect of over 20% in size). Summed up:
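Antagonist mode: compound-treated TSHR-expressing HEK293 cells were stimulated with 1.5 ng/mL TSH (final) in presence of Ro20-1724 for 30 min at RT. HTRF cAMP detection after 1 h; each compound tested at 15 concentrations, triplicate.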

Experiment [15] can be described thus: qHTS assay to identify small molecule antagonists of the estrogen receptor beta (ER-beta) signaling pathway - cell viability counter screen (AID 1259382).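 Further: HEK293T cells carrying ER-beta-UAS-bla reporter stimulated with estradiol; series mostly up to about 92 µM; nearly all actives have a fitted effect of over 55% in size.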 Put shortly:
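Viability is scored by CellTiter-Glo luminescence (30 min, room temperature) in ER-beta-UAS-bla HEK293T wells already read for reporter fluorescence. Compound exposure lasts 16 hr at 37C alongside 1nM 17-beta-estradiol in charcoal-stripped serum medium.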

The target in experiment [16] is Estrogen receptor beta (Homo sapiens) (UniProt Q92731). The experiment can be described thus: qHTS assay to identify small molecule agonists of the estrogen receptor beta (ER-beta) signaling pathway (AID 1259377; active means well fitted activation curve with a large enough effect in the signal ratio in the repeat runs, not every such curve was filed as active; the % refers to the signal ratio). Summed up: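 Screening used GripTite ER-beta-UAS-bla cells held in 2% charcoal-stripped FBS medium. After overnight (16 hr) compound incubation at 37C, beta-lactamase activity was detected with a FRET substrate by fluorescence.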

For experiment [17] the target is unchanged. The experiment in a line: qHTS assay to identify small molecule antagonists of the estrogen receptor beta (ER-beta) signaling pathway (AID 1259378; active means well fitted inhibition curve with a large enough effect in the signal ratio in the repeat runs, not every such curve was filed as active; the % refers to the signal ratio). Summed up: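 Antagonist mode: compounds added to beta-lactamase reporter HEK293T ER-beta-UAS cells stimulated with E2 (1nM final), 16 hr at 37C. LiveBLAzer B/G FRET substrate, 2 hours room temperature, fluorescence read-out.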

A short description of experiment [18]: qHTS assay to identify small molecule phospholipidosis (PLD) inducers (AID 1259344; active means well fitted curve in the direction sought with a large enough effect; an effect the other way counts as inactive or inconclusive). Put shortly:
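Accumulated phospholipid, stained red by LipidTOX during 24 h compound treatment of HepG2 cells at 37 C, is quantified from images as pit number and intensity, normalised per cell using Hoechst-stained nuclei.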

A number with no mark means an inactive call. Inconclusive results are not listed. Activity calls are given as the source filed them. Unless noted, the call rests on the fitted dose curve; in most records, active means well fitted curve in the direction sought with a large enough effect in the repeat runs; inconclusive means weak or mixed curves; inactive means no such curve, though single readings can be large; an effect the other way counts as inactive or inconclusive.

Chain of Estrogen receptor beta (Homo sapiens) (Q92731 whole entry, looked up): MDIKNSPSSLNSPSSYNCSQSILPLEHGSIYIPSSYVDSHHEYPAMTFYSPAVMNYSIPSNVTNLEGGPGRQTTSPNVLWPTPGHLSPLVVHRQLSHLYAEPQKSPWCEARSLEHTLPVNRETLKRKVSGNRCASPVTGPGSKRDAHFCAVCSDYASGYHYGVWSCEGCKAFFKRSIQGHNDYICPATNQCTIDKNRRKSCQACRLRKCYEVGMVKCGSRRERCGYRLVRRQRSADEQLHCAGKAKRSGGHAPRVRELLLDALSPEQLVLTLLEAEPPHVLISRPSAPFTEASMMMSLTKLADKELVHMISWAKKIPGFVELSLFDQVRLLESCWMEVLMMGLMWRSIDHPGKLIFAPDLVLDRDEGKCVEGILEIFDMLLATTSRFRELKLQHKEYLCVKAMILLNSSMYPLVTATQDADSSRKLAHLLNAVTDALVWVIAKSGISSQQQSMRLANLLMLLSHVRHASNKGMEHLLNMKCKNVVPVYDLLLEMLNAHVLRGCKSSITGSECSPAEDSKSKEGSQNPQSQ
Chain of Estrogen receptor (Homo sapiens) (P03372 whole entry, looked up): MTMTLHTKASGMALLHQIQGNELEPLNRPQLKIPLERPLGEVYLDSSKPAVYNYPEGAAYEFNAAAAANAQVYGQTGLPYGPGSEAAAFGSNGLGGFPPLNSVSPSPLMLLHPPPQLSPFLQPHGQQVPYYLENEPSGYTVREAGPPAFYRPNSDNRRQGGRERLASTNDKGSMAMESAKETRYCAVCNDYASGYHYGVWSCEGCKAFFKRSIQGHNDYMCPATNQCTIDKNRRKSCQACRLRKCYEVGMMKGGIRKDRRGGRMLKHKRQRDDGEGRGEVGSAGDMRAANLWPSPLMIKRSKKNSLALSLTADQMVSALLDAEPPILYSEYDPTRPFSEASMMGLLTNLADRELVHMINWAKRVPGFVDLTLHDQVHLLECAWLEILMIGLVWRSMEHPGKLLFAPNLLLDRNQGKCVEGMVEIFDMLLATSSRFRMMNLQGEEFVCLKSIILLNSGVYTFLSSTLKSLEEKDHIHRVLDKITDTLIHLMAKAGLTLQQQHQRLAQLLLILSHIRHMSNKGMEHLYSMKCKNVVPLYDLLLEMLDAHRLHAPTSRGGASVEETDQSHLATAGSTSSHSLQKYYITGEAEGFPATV
Chain of Thyrotropin receptor (Homo sapiens) (P16473 whole entry, looked up): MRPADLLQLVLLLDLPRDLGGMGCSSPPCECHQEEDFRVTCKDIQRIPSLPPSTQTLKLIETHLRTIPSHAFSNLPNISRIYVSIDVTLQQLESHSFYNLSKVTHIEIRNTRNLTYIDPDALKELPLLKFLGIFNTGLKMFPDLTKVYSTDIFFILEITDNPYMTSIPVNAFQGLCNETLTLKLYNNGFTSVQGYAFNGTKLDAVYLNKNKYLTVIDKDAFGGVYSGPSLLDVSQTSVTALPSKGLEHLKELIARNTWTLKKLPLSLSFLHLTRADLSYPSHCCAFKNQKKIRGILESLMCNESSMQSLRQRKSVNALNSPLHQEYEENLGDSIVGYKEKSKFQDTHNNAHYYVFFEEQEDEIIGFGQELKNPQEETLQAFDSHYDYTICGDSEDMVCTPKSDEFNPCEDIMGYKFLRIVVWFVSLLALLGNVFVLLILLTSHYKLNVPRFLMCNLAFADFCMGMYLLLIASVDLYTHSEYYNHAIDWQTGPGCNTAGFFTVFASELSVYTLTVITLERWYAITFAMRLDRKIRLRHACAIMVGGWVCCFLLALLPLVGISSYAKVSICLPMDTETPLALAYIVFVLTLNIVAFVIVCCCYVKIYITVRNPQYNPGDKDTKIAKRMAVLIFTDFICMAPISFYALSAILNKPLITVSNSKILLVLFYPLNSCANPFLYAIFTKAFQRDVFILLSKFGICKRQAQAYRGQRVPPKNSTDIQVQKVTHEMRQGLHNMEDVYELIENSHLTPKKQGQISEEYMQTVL

In the case of `O=S(=O)(O)c1ccc(O)c2ncccc12`, the Potency entry in experiment [1], in [2], in [3], in [4], in experiment [6] and in experiment [7] was “inactive” in each case. In addition, the Potency result in [9], in [10], in experiment [11], in experiment [12], in experiment [13] and in [14] was “inactive” in each case. Also, the outcome in [5] and in [8] was inactive.
As to `CC(=O)/C=C/C1C(C)=CCCC1(C)C` (stereo not drawn), the Potency result in experiment [1], in experiment [2], in experiment [3], in [4], in experiment [6] and in experiment [7] was “inactive” throughout. Also, the Potency result in [9], in experiment [10], in experiment [11] and in experiment [15] was “inactive” each time. Also, the result in experiment [5] and in experiment [8] was inactive.
For `Cc1cccc(C(C)(C)C)c1O`, the Potency result in experiment [1], in experiment [2], in experiment [3], in [4], in experiment [6] and in [7] was “inactive” throughout. The Potency entry in experiment [9], in experiment [16], in experiment [17], in experiment [10], in experiment [11] and in experiment [15] was “inactive” throughout. Moreover, in experiment [12], the Potency result was “inactive”. Besides, the outcome in experiment [5] and in experiment [8] was inactive.
As for `Cc1occc1S`, the Potency entry in [1], in [2], in experiment [3], in [4], in experiment [6] and in [7] was “inactive” in each case. For the same compound, the Potency entry in experiment [9], in experiment [16], in experiment [17], in experiment [10], in experiment [13] and in [14] was “inactive” each time. Further, the result in experiment [5] and in experiment [8] was inactive.
With `COC(=O)C(C)=O`, the Potency result in experiment [1], in [2], in experiment [3], in [4], in experiment [6] and in experiment [7] was “inactive” each time. For the same compound, the Potency entry in [9], in experiment [16], in experiment [17], in experiment [10], in experiment [11] and in [15] was “inactive” each time. Besides, the Potency result in experiment [12], in experiment [13] and in [14] was “inactive” throughout. Further, the compound was classed as inactive in experiment [5] and in experiment [8].
Regarding `COC(Cc1ccccc1)OC`, the Potency result in experiment [1], in experiment [2], in experiment [3], in [4], in experiment [6] and in experiment [7] was “inactive” each time. Besides, the Potency entry in experiment [9], in experiment [10], in experiment [11], in experiment [13] and in experiment [14] was “inactive” throughout. The result in experiment [5] and in experiment [8] was inactive.
With `O=C(O)C1CCC(C(=O)O)CC1` (stereo not drawn), the Potency entry in experiment [1], in [2], in experiment [3], in [4], in [6] and in experiment [7] was “inactive” throughout. Moreover, the Potency result in [9], in [16], in [17], in [10], in [11] and in [15] was “inactive” each time. Further, the Potency result in [12], in experiment [13] and in [14] was “inactive” throughout. The compound was called inactive in experiment [5] and in [8].
For the compound `Cc1ncsc1CCO`, the Potency entry in experiment [1], in experiment [2], in experiment [3], in experiment [4], in experiment [6] and in experiment [7] was “inactive” in each case. Besides, the Potency result in experiment [9], in experiment [16], in [17], in experiment [10], in [11] and in [15] was “inactive” in each case. For the same compound, the Potency result in experiment [12], in [13] and in experiment [14] was “inactive” each time. The compound was classed as inactive in experiment [5] and in experiment [8].
Consider `CCCCCCCCCO`, for which the Potency result in experiment [1], in experiment [2], in experiment [3], in [4], in experiment [6] and in experiment [7] was “inactive” each time. The Potency entry in experiment [9], in experiment [16], in [17], in experiment [10], in experiment [15] and in [12] was “inactive” each time. In addition, the Potency result in experiment [14] was “inactive”. Moreover, the outcome in experiment [5] and in experiment [8] was inactive.
With `CN(C)CCCOc1nn(Cc2ccccc2)c2ccccc12`, the Potency result in experiment [1], in experiment [2], in experiment [3], in experiment [18], in experiment [4] and in experiment [7] was “inactive” in each case. Also, the Potency entry in experiment [9], in [17], in experiment [10], in [15], in experiment [12] and in experiment [13] was “inactive” throughout. In addition, in [14], the Potency result is “inactive”. Besides, in experiment [8], the result was inactive.
`COc1ccc(OC)c(OC)c1`: the Potency result in experiment [1], in experiment [2], in experiment [3], in experiment [4], in [6] and in experiment [7] was “inactive” in each case. Moreover, the Potency entry in [9], in [17], in experiment [10], in experiment [11], in experiment [15] and in [12] was “inactive” throughout. In addition, the Potency result in [13] and in experiment [14] was “inactive” each time. Further, the compound was called inactive in experiment [5] and in [8].
In the case of `CC(C)NCC(O)c1cc(O)cc(O)c1` (stereo not drawn), the Potency entry in experiment [1], in experiment [2], in [18], in [4], in experiment [6] and in experiment [7] was “inactive” throughout. The Potency result in experiment [9], in experiment [10], in [11], in experiment [15] and in experiment [14] was “inactive” in each case. Also, the result in experiment [5] and in experiment [8] was inactive. In experiment [13], the Potency was 8.1 µM (active).
